In the supplement of paper PMC10681739 one finds RUNX1 binding intensity data, which are given here for 85 sequences.

The full ranking holds about 4,000 sequences; the median of “arbitrary fluorescence units” is about 830, and the highest 2% start at about 6,500. The entries come from a sample that favours the highest values as a whole.

RUNX1, sequence (Q01196 whole entry): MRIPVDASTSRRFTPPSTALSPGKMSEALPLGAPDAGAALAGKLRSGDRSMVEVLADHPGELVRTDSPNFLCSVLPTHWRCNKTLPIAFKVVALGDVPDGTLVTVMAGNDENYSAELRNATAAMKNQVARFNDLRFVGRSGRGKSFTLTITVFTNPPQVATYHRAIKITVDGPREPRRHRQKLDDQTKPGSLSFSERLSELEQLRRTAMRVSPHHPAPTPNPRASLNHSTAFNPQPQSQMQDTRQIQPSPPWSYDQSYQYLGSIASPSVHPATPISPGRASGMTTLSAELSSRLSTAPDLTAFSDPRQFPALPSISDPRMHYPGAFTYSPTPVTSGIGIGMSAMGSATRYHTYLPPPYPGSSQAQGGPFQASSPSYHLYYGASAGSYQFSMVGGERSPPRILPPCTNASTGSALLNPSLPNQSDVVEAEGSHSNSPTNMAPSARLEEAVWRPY

The assay has as its target RUNX1 (UniProt Q01196). Nature of the assay: RUNX1 binding intensity (PBM fluorescence), RUNX1 alone (arbitrary fluorescence units); higher = stronger binding. Conditions: RUNX1 concentration 2 nM; ETS1 concentration 0 nM. As to the method: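 gcPBM on 36-bp genomic-derived probes (partner site mutated) containing one RUNX1 site and no ETS1 site. Recombinant human RUNX1 (2 nM) was incubated alone or with ETS1 (25 nM) and detected by anti-RUNX1 antibody fluorescence. Values are medians over 4 replicate spots (not normalised). The probes sit in constant array flanks that are not printed.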
With AGGCTTTCTGTTTTATCTCGTGTGTGTGGTGCACCA, the RUNX1 binding intensity is 886.
For CACCCGAACTGAAACACCTGCGGCTGAGGGGAGGGG the value was 1030; for CAGTCAGACGGGAGCCCGGCTTCTGTGGTGCCTGCC, 696.
For TCCAAGGCGCAAAAAACCCGCCCTAAACCGCACCCC the value was 1630.
For CAACGCTTGCCGACCGCCAGCAGGAGGTGGTGGGCG the value was 755; for TGCGCCGGGAGTGCATGAGCTGCCGATGTGGTGCTT, 697; for GGGGACGAAGCGGTCTCGGTTCAGCCCGGCTGGGAG, 692.
TCCCTCCTTGCGCTCTGGTTTTGTGGTTGCTTGCTG displayed an RUNX1 binding intensity of 1120.
For GGCACGAAAGAGCTGATGCATTTCAACCGCAGCCTG the value was 1160; for GACAACCTACCACAGCCTTCCTTTCGGGCGCTCAGG, 1040.
Sequence GGTCTGCGGCGCGCGGGATGCTGGGCAATGTAGTTT came in with an RUNX1 binding intensity of 784.
In turn, GCTTTGCAGTGTCCTCTATGGAACACCACACACAGT came in with an RUNX1 binding intensity of 809.
The result for TGTCTGAGGTTTCTCTGTGAACATGAAGCTGAGAAC reads 790; that for ATCTTGTTCAGGCTCAAAGGGAAACCGCTGCTTTTC, 914.
The result for CACTTGGTCTTGCTGCCCTTGTGGCCCTAACACCCT reads 841; that for CGACTGGAACCACTCTGAGGCGCTGCCGCAGACACC, 1040.
In the case of AAGTTCGCAACCGCCAAGAGGGGAGACGGGCTGCGC, the RUNX1 binding intensity came to 764.
The result for GACTCGCTCTGCGGCCCCACGCAGGGAGCCTCCTTG reads 905.
The result for TTTATCCTTATTTGCTGGCTTCGCCCACAAGCACAG reads 1010; that for GCACACAGTGCGGTTGGCTTCCAGCTTCATGTTGGC, 1470; that for CTTCTTGCTGCTGAGACTGATACAGCCCGCAAAGCT, 816.
In the case of CAGGCTGCTGTGGCTACTGCAGCACTGCCTCCCGCT, the RUNX1 binding intensity amounted to 741.
In turn, TTAACTCCACAGAAGAATAAACCACCACCGCTCACC yielded an RUNX1 binding intensity of 1060.
CCCCTCAATTCCCTCAACCCTTCCCACAAACTGGGA gave an RUNX1 binding intensity of 1730.
CCGGGGTAAACCACGACACGACTCCCTGCCGTGTGG registered an RUNX1 binding intensity of 886.
For TGGGGTGTCCGAGCCGCCCCCGAACCGCGCACCCGA the value was 796; for AACCCCTTGCACCGCGGACACAGCTTCTTCTTCCCC, 1080.
Turning to CATTGTGGGCGCTGTAGTCCAGCTGGAACCTGTTTG, the RUNX1 binding intensity was found to be 760.
With ACCCACTTGCTGTTAGAGCATCTTTGCAACCACAGG, the RUNX1 binding intensity is 729.
The result for ACAGACAGCAGCCTGAGCTCGTGGTTAGAACACCCT reads 796; that for ACGCCGCGCATACGCGCTTTACGGCGGCCGCAAAAT, 801; that for TACGACTTCAAGGCGGTCAACATCCAGGGCAAACTG, 730.
CTGACAGCCTCCGCACAAAGCGCGGTCTATTTCTCC: the RUNX1 binding intensity amounted to 918.
For TCGCTTACGGTGTCGGTTACAGACTGTGGTTGCCAT the value was 812; for TCGGGAGGTGGCATGCTGACTCACCTGTGGCTTGTT, 797; for CTGTGGGTTCGGCAGTAAACTCTGACCTCCTATTTA, 892.
On to AGTATACTGTGGTGAGAAACTGCCTGCCATACCAGC, for which the RUNX1 binding intensity came to 824.
For the sequence GCTGCGGCGGCGGCGAAGAGACAACCTCCGCTGGAA, the RUNX1 binding intensity is 793.
The sequence CCTTAGCACAGACCACCATCTACGGGAATTCCTAAG gave an RUNX1 binding intensity of 912.
The result for CATGACCTCCTCGCACAAGAATGCGGGGGTGGGGGT reads 1050; that for AACTAGTTCGTTCCTTATGCGGCCCAGGGCTCCACC, 893; that for ACCCCGAAAGTGTGGGCGCGGCTGCGGTTTAACCCG, 7200.
For GGAGGAAGGCAGCAAAGAAAGAGGTGGTTTCGGCAC the value was 783; for GTAGCCGGGTGTTACGGAGCGCTGCGGGCAAAGCAG, 671.
For GACCACCTCCTTTCTGTGTTTTGTGGTTTCACAACT the value was 2680; for GGCTTACGGCGGGGTACCCTCCTCTGTGGGCGGGGC, 715.
Regarding GACAAGCCATGTGGTTGCTGGCAGGCAATCTCAGTC, the RUNX1 binding intensity was 1430.
For TCCGCTTCTGTGGTCTGATCTTGCTGGGGCTGAACC the value was 1090; for CCACACGGCAGGGAGTCGTGTCGTGGTTTACCCCGG, 752; for TCTGGGAGATGGAGTTCACAGCGCTGCGGGGCCGGA, 674.
For GTGGCGCGGTGGGGCGCGGACCCGAAACTGCCAAGT the value was 706; for AGCACCACATTCTACACCTCCACCTCATGCTGCGTC, 1180; for GACAGTTTTCGGGCCTAGTTTGCGGCTGCTCCTGCC, 891.
The result for CTCAGCCCACCGCTGCGCGGCCGAAAGTCGGAGGTT reads 760; that for AGACTAGAGGCGGTTGTGTGAGTCAGAAAGAGGGGC, 724; that for TGGCCCCGGGGCCCCACAACGGCTTCATGTGTCCCG, 693.
In the case of CTTGTAGTCAGGTGGTTGGGCAGGGTGTTTCTCATG, the RUNX1 binding intensity came to 807.
Consider CGTCCCCGCAAAGCCGCGGCAGAAACTCCCGGCGGT, for which the RUNX1 binding intensity amounted to 1270.
For TGATCAGGCAGGAGAAGCGCAGAGGTGGACCCGCAA the value was 751; for AAAACCACATTGCCTGTGCTGCAGGCTGGAAAGCTG, 879; for CAGGCTGCTTCAGGCGCGCGGCAGAGCGGTCAGAGC, 716.
In turn, GGGATCCTTCAGCTCCGGGTTAACCCCGACCGCGCC returned an RUNX1 binding intensity of 697.
The result for GAGGTGGTCAGAGCCTCCCTTGACATGAAACAAGAA reads 724.
The result for CTCCTGCGGCGACACGCCTAGCAGACGGCGCAAGGC reads 773; that for TAAGGCTGTGTGGCTTCCAGATCAAAAACCGCAAAA, 8380; that for GCAGAAACAGAAAGAGACAGGGCTGACCGCAGCAGG, 1360.
The result for ACTGTGCGTTGAGGTCGTCCGCCATCTGCTGCAGCT reads 745; that for CGTTTACTGTCTGGGACTGCGCCCACGCGGTCACGT, 871.
Sequence TCCACAGCCGGTTTCGGCCGGTTCCCACAAGCCCCT returned an RUNX1 binding intensity of 909.
The sequence TGGGACCGCTAATCGGAGAGGGTGCGCAAACGCTGG displayed an RUNX1 binding intensity of 658.
For CCAGCCGTAAGCCCCGCCCCCTAGAGGCACCGCGGA the value was 882; for GCTCTGGCCGAAGATGTCCCTGCGGTGCAGCTGCCG, 796; for CACTCCCCTCCCGCGGTCACACTTCAGGCGGCCACC, 1460.
The result for CTCATAACCGCTAACTCAACCTCTAACATTTGCTGT reads 3220; that for AGGGTTTGTGGGACCTGGTGACTCACGGGATCTGGG, 703.
For GCTGAGTGCGGGTGGCCTGGGCCGAAGGCTCAGCGG the value was 724.
For CAGGGGGCCCCACATGCCGCTCTTGCTGCCCAGGTC, the RUNX1 binding intensity was 798.
Turning to CAGTCGCCAGAAACCACAGCACTTCGGCCTGCTTCA, the RUNX1 binding intensity came out at 1480.
For CAGAACGGTCCCTGGAACACTGCGGTTCCCGCCTGG the value was 874; for GGGGGGGTGCGGTCCTGGTCGGGAGGAGGTGGAGAG, 869.
TAGGGGGGCGCGGTGAGCCCCGGCGGGAATCGAAGC returned an RUNX1 binding intensity of 716.
For GGCTGGAAAGGGTCTTGAGAGGAGGTGGTTGCCTTA the value was 705; for TTTGTTGTTCAGGGTGCGAGGCGGCCGCAGCTTCCA, 936; for ACACCTCAGCAAGTGGCAGAGACCACAACAAGTCAG, 952.
The result for CCGAGAAGTGGAACCGCCAGGCGGAGGGGGCGGAGT reads 767.
